Data: PubChem BioAssay (Tox21)
Unmarked numbers belong to inactive results. Records with an inconclusive call do not appear. A call without a number means that no potency is given here. Activity calls are given as the source filed them. Calls come from the whole dose curve; as a rule, active = well fitted curve in the direction sought with a large enough effect in the repeat runs; inconclusive = weak or mixed curves; inactive = no such curve, though single readings can be large; an effect the other way counts as inactive or inconclusive.

How the values were obtained:
[1] = Caspase-3/7 induction in CHO-K1 cells by small molecules, qHTS assay (AID 1346980); note: nearly all actives have a fitted effect of over 15% in size; note: potency is the fitted concentration of half-maximal effect
In short: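 Wild-type CHO-K1 cells exposed to compounds for 17hr at 37 C, 5% CO2. Caspase-3/7 activity then measured by Caspase-Glo 3/7 luminescence after 30min at room temperature.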

[2] = Caspase-3/7 induction in HepG2 cells by small molecules, qHTS cell viability counter screen (AID 1346981); note: series mostly up to about 92 µM; nearly all actives have a fitted effect of over 30% in size
In short: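 CellTiter-Fluor fluorescence measured viability in the same wells used for Caspase-Glo 3/7. HepG2 (wild type) at 2,000 cells/well were pre-incubated 5 hr, dosed, and given reagent at 16 hr, with 1 hr further at 37C.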

[3] = target: Nuclear receptor subfamily 1 group I member 2 (Homo sapiens) (UniProt O75469); experiment: Human pregnane X receptor (PXR) small molecule agonists, qHTS assay (AID 1346982); note: nearly all actives have a fitted effect of over 35% in size; note: potency is the fitted concentration of half-maximal effect
Chain of Nuclear receptor subfamily 1 group I member 2 (Homo sapiens) (O75469 whole entry, looked up): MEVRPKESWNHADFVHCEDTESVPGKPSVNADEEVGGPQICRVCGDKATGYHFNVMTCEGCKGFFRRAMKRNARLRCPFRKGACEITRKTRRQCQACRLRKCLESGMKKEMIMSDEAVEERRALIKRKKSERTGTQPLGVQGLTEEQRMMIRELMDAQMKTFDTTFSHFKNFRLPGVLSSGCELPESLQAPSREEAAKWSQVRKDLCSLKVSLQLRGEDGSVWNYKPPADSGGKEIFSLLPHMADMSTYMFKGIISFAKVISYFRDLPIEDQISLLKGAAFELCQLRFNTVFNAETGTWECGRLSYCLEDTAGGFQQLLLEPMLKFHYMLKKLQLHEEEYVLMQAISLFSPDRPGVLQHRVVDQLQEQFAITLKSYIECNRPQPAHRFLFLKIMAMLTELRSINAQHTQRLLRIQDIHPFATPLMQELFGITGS
In short: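 Agonist mode: luminescence from ONE-Glo after 24 h compound exposure at 37C in HepG2 cells carrying hPXR-responsive CYP3A4 luciferase, plated in charcoal-stripped serum medium 5 h beforehand.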

[4] = target: Cytochrome P450 2D6 (Homo sapiens) (UniProt P10635); experiment: Cytochrome P450 Family 2 Subfamily D Member 6 (CYP2D6) small molecule antagonists: luciferase reporter qHTS assay (AID 1671196); note: nearly all actives have a fitted effect of over 50% in size; note: potency is the fitted concentration of half-maximal effect; for activity change, negative = inhibition: series mostly up to about 120 µM
Chain of Cytochrome P450 2D6 (Homo sapiens) (P10635 whole entry, looked up): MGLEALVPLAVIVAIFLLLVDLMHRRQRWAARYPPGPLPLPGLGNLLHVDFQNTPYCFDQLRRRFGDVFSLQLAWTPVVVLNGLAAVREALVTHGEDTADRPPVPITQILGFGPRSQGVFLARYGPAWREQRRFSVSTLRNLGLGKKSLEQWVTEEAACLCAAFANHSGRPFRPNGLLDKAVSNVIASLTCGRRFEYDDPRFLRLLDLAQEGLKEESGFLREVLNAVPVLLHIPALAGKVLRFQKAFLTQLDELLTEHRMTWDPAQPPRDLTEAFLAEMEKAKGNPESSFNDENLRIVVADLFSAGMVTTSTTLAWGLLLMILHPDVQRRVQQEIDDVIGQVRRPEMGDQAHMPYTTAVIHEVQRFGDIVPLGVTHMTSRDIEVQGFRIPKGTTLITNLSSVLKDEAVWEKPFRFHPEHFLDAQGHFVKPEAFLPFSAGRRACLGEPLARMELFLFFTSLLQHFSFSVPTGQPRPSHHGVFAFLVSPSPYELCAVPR
In short: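 CYP2D6 activity was followed as luminescence from its luciferin product after a 1 h NADPH-driven reaction at room temperature. Enzyme-substrate mix and compound were pre-incubated for 10 min, and the signal was read 20 min after adding detection reagent.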

[5] = target: Cytochrome P450 2C19 (Homo sapiens) (UniProt P33261); experiment: Cytochrome P450 Family 2 Subfamily C Member 19 (CYP2C19) small molecule antagonists: luciferase reporter qHTS assay (AID 1671197); note: nearly all actives have a fitted effect of over 65% in size; note: potency is the fitted concentration of half-maximal effect; for activity change, negative = inhibition: series mostly up to about 120 µM
Chain of Cytochrome P450 2C19 (Homo sapiens) (P33261 whole entry, looked up): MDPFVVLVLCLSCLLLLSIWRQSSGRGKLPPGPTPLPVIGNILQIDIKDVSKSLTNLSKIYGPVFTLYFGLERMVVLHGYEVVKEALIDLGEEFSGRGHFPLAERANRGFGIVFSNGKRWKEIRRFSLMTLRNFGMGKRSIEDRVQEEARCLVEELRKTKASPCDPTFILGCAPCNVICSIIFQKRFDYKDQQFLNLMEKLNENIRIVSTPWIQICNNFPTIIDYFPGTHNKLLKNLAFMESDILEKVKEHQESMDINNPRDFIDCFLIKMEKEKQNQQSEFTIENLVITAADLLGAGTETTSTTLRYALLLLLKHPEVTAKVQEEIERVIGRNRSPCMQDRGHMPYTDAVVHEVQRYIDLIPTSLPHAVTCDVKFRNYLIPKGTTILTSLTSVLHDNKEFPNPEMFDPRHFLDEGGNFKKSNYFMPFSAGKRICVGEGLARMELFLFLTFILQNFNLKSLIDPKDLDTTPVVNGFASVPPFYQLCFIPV
In short: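 Luminescent readout of CYP2C19 activity: luciferin product detected 20 min after adding detection reagent. Before that, compound and enzyme-substrate mix preincubated 10 min at room temperature; NADPH-regenerating system started a 1 h, 37C reaction. Ketoconazole as positive control.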

[6] = target: Cytochrome P450 2C9 (Homo sapiens) (UniProt P11712); experiment: Cytochrome P450 Family 2 Subfamily C Member 9 (CYP2C9) small molecule antagonists: luciferase reporter qHTS assay (AID 1671198); note: nearly all actives have a fitted effect of over 50% in size; note: potency is the fitted concentration of half-maximal effect; for activity change, negative = inhibition: series mostly up to about 120 µM
Chain of Cytochrome P450 2C9 (Homo sapiens) (P11712 whole entry, looked up): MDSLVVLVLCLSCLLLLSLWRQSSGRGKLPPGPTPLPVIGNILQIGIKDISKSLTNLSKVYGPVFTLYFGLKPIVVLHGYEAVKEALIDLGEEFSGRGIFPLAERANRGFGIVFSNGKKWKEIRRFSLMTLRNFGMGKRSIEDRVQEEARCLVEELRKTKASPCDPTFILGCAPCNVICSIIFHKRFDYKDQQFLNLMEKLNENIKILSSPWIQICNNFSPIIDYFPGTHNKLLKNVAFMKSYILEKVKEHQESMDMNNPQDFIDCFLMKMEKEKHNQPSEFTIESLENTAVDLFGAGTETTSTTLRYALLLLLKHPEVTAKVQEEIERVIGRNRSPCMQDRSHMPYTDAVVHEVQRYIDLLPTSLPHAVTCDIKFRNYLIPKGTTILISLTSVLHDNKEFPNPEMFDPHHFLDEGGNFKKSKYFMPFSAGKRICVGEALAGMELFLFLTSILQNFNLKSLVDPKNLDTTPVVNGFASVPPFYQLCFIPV
In short: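 P450-Glo proluciferin substrate with CYP2C9 enzyme; 10 min RT preincubation, then NADPH regeneration 1 h at 37C; luciferin detection reagent 20 min RT, luminescence in relative luminescence units.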

[7] = target: Cytochrome P450 1A2 (Homo sapiens) (UniProt P05177); experiment: Cytochrome P450 Family 1 Subfamily A Member 2 (CYP1A2) small molecule antagonists: luciferase reporter qHTS assay (AID 1671199); note: nearly all actives have a fitted effect of over 50% in size; note: potency is the fitted concentration of half-maximal effect; for activity change, negative = inhibition: series mostly up to about 120 µM
Chain of Cytochrome P450 1A2 (Homo sapiens) (P05177 whole entry, looked up): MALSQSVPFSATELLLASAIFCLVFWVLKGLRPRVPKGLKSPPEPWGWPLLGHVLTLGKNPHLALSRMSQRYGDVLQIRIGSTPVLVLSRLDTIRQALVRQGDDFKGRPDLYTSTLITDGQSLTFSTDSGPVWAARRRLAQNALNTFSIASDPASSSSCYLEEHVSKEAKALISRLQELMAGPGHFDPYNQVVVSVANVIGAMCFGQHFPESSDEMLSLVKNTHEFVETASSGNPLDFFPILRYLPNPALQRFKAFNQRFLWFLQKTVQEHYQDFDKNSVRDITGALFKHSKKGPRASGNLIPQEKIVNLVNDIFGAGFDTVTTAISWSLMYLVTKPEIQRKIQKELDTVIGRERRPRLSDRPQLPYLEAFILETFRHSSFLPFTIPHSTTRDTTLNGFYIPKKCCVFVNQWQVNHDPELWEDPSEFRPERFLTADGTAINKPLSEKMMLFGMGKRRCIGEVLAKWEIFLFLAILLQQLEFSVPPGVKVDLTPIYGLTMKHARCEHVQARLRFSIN
In short: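 Luminescence from luciferin formed by CYP1A2 from a proluciferin substrate, read 20 min after detection reagent. Compound was pre-incubated 10 min with enzyme-substrate, and reaction started with NADPH regeneration solution for 1 h at room temperature; furafylline control.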

[8] = target: Voltage-gated inwardly rectifying potassium channel KCNH2 (Homo sapiens) (UniProt Q12809); experiment: Human Ether-a-go-go-Related Gene (hERG) channel small molecule antagonists: fluorescence cell-based qHTS assay (AID 1671200);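 note: hERG-expressing U2OS cells given a thallium stimulus after FluxOR II dye loading; series mostly up to about 77 µM; nearly all actives have a fitted effect of over 50% in size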
Chain of Voltage-gated inwardly rectifying potassium channel KCNH2 (Homo sapiens) (Q12809 whole entry, looked up): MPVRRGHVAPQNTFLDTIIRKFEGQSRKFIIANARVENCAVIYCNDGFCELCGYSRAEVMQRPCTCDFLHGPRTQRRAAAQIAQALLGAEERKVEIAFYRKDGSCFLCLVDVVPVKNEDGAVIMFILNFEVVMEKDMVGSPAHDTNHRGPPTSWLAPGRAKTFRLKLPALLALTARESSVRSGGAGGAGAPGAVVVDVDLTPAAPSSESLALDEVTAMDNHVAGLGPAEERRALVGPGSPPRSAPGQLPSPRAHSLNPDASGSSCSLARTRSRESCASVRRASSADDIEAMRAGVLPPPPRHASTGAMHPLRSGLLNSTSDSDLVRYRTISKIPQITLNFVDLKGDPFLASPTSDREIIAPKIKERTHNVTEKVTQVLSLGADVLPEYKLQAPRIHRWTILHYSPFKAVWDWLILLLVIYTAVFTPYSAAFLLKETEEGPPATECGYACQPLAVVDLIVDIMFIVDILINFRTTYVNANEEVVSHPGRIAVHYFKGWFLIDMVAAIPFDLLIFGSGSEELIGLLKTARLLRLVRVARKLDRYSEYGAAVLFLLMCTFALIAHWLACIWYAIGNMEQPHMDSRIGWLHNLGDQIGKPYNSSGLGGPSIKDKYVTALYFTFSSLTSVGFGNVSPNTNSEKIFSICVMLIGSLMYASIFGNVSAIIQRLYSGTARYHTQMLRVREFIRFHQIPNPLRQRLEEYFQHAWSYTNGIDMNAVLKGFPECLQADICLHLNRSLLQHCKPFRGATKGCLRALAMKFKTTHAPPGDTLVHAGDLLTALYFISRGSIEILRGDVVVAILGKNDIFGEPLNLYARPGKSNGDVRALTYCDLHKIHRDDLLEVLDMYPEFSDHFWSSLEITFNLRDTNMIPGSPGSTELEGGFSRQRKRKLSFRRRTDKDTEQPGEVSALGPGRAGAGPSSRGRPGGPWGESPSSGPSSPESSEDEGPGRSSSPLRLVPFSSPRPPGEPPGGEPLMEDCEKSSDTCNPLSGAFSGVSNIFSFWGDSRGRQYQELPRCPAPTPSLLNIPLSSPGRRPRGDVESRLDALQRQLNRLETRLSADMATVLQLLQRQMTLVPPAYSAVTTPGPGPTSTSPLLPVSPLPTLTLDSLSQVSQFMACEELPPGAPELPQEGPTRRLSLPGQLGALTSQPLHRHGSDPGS
In short: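 Cell line hERG-U2OS; dye FluxOR II, 1 h RT dark; Tl+ stimulus; ex 480/em 540 nm, read each second for 2 min.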

[9] = target: Nuclear receptor subfamily 1 group I member 2 (Homo sapiens) (UniProt O75469); experiment: CYP3A4 induction through human pregnane X receptor (PXR) by small molecules, qHTS assay (AID 1346984); note: nearly all actives have a fitted effect of over 40% in size
In short: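 Read-out is luminescence after One-Glo addition, following a 3 hr, 37C incubation with Luciferin-IPA CYP3A4 substrate (3uM final). Before that, compounds were on DPX-2 cells (HepG2 co-transfected with PXR element plus CYP3A4-promoter luciferase) for 24 hr at 37C.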

[10] = target: Nuclear receptor subfamily 1 group I member 2 (Homo sapiens) (UniProt O75469); experiment: Human pregnane X receptor (PXR) activation by small molecules, qHTS assay (AID 1346985); note: nearly all actives have a fitted effect of over 40% in size; note: potency is the fitted concentration of half-maximal effect
In short: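 DPX-2 cells (HepG2 co-transfected with a PXR response element and a CYP3A4-promoter luciferase construct) were seeded at 2,000 per well, rested 5 hr at 37C, then exposed to DMSO-dissolved compounds for 24 hr. Activation was read as luciferase luminescence.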

[11] = target: Cytochrome P450 3A4 (Homo sapiens) (UniProt P08684); experiment: Cytochrome P450 Family 3 Subfamily A Member 4 (CYP3A4) small molecule antagonists: luciferase reporter qHTS assay (AID 1671201); note: nearly all actives have a fitted effect of over 50% in size; note: potency is the fitted concentration of half-maximal effect; for activity change, negative = inhibition: series mostly up to about 120 µM
Chain of Cytochrome P450 3A4 (Homo sapiens) (P08684 whole entry, looked up): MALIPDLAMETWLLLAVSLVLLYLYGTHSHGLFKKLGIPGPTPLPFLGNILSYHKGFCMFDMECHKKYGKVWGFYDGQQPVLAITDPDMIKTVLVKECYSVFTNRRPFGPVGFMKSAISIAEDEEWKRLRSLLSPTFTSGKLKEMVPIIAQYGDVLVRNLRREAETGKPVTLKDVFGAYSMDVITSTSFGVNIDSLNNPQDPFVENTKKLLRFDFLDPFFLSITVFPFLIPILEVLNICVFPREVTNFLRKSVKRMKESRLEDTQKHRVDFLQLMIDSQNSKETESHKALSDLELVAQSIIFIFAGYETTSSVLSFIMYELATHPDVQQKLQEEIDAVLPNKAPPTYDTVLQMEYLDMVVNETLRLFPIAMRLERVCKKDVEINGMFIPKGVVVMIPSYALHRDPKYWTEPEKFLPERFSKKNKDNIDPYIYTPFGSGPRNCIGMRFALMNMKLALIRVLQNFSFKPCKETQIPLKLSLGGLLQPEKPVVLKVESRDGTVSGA
In short: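 Room-temperature assay throughout: 10 min compound–enzyme/substrate preincubation, 1 h reaction after NADPH regeneration solution, 20 min detection. Luciferin formed from proluciferin substrate is quantified by luminescence.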

[12] = target: Nuclear receptor subfamily 1 group I member 2 (Rattus norvegicus) (UniProt Q9R1A7); experiment: Rat pregnane X receptor (rPXR) activation by small molecules, qHTS assay (AID 1346983); details: rPXR luciferase reporter cells, One-Glo luminescence, 24 h; max activation: stronger effect = higher value; note: nearly all actives have a fitted effect of over 20% in size
Chain of Nuclear receptor subfamily 1 group I member 2 (Rattus norvegicus) (Q9R1A7 whole entry, looked up): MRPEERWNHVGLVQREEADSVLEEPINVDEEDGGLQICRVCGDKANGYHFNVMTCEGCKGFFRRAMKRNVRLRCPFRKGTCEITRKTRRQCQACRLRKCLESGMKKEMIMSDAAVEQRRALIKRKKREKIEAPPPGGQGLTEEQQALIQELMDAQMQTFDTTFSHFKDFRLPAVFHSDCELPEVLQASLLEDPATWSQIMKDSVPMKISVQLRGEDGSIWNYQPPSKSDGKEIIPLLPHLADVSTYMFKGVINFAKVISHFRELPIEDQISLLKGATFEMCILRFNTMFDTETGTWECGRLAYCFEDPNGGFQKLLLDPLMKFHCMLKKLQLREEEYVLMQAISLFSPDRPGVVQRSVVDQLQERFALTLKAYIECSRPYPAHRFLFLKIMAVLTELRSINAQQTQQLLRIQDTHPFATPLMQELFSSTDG
In short: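 Cell-based rPXR activation assay: rPXR cells, 2,000 per well, rested 5hr at 37 C, then exposed to compounds in DMSO for 24 hr at 37 C. Luciferase activity read by One-Glo luminescence after 30 min at room temperature.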

| SMILES | Potency [1] | Potency [2] | Potency [3] | Potency [4] | Potency [5] | Potency [6] | Potency [7] | Potency [8] | Potency [9] | Potency [10] | Potency [11] | max activation [12] [%] | caspase-3/7 activation [1] | activity change, negative = cytotoxicity [2] | activity change, negative = inhibition [8] |
| --- | --- | --- | --- | --- | --- | --- | --- | --- | --- | --- | --- | --- | --- | --- | --- |
| CCCCOC(=O)c1ccccc1C(=O)OCC(CC)CCCC (stereo not given) | inactive | inactive | inactive | inactive | 6.33 µM (active) | 12.6 µM (active) | 12.6 µM (active) | inactive | – | – | – | – | – | – | – |
| c1ccc(-c2nc[nH]c2-c2ccccc2)cc1 | inactive | inactive | inactive | – | – | – | 8.12 µM (active) | inactive | inactive | inactive | – | – | – | – | – |
| CC(C)(C)C1CCCCC1O (stereo not given) | inactive | inactive | inactive | inactive | inactive | inactive | inactive | inactive | – | – | inactive | – | – | – | – |
| CCCCCCCCCCCCCCCC(=O)OC/C=C(C)/C=C/C=C(C)/C=C/C1=C(C)CCCC1(C)C | inactive | inactive | 24.3 µM (active) | inactive | 39.9 µM (active) | 35.6 µM (active) | – | inactive | – | – | – | – | – | – | – |
| CC/C(=C\C(=N/O)C(N)=O)C(C)[N+](=O)[O-] (stereo not given) | inactive | inactive | inactive | inactive | inactive | inactive | inactive | inactive | – | – | inactive | – | – | – | – |
| CC[C@H](C)[C@@H](C(=O)O)n1sc2ccccc2c1=O | inactive | inactive | inactive | inactive | inactive | inactive | 25.2 µM (active) | inactive | – | – | inactive | – | – | – | – |
| CCOc1ccc2[nH]cc(C(=O)NCc3ccccc3)c(=O)c2n1 | inactive | inactive | 19.3 µM (active) | inactive | 79.6 µM (active) | 25.2 µM (active) | 31.7 µM (active) | inactive | – | – | – | – | – | – | – |
| CCOC(=O)CC(C)C | inactive | inactive | inactive | inactive | inactive | inactive | inactive | inactive | – | – | inactive | – | – | – | – |
| O=S1(=O)c2cccc3cccc(c23)N1CCCN1CCN(c2ccc(F)cc2)CC1 | inactive | inactive | 4.73 µM (active) | 1.55 µM (active) | 24.5 µM (active) | inactive | 15.5 µM (active) | – | inactive | 15.8 µM (active) | – | – | – | – | – |
| Nc1cnn([C@@H]2O[C@H](CO)[C@@H](O)[C@H]2O)c(=O)n1 | inactive | inactive | inactive | inactive | inactive | inactive | inactive | inactive | – | – | inactive | – | – | – | – |
| C=CC(=O)OCC(C)OCC(C)OCC(C)OC(=O)C=C (stereo not given) | 24.3 µM (active) | inactive | inactive | inactive | 3.56 µM (active) | 35.6 µM (active) | 6.33 µM (active) | inactive | – | – | 5.03 µM (active) | – | – | – | – |
| CCCOc1ccc2nc(NC(=O)OC)[nH]c2c1 | inactive | inactive | 3.76 µM (active) | inactive | inactive | inactive | inactive | inactive | – | – | inactive | – | – | – | – |
| CCCCCCCC/C=C\CCCCCCCC(N)=O | inactive | inactive | 15.3 µM (active) | 50.2 µM (active) | inactive | inactive | 35.6 µM (active) | inactive | – | – | inactive | – | – | – | – |
| CN(C(=O)CCCOc1ccc2[nH]c(=O)ccc2c1)C1CCCCC1 | inactive | inactive | 15 µM (active) | inactive | – | – | inactive | inactive | – | – | – | – | – | – | – |
| O=C(O)C1CCC(C(=O)O)CC1 (stereo not given) | inactive | inactive | inactive | – | inactive | inactive | inactive | inactive | – | – | inactive | – | – | – | – |
| CC(C(=O)O)c1ccc(-c2ccccc2)c(F)c1 (stereo not given) | inactive | inactive | – | – | inactive | 25.2 µM (active) | – | inactive | inactive | inactive | inactive | -4.66 | – | – | – |
| CC(=O)OC/C=C/c1ccccc1 | inactive | inactive | inactive | inactive | – | – | 31.7 µM (active) | inactive | – | – | inactive | – | – | – | – |
| CCN(CCO)CCCC(C)Nc1ccnc2cc(Cl)ccc12 (stereo not given) | – | – | – | – | – | – | – | – | – | – | – | -3.7 | -0.893% [at 8.39 µM] | 3.29% [at 8.39 µM] | 9.57% [at 6.97 µM] |
| Cc1nc2ccccc2n1Cc1ccc(Cl)cc1 | inactive | inactive | – | 15.5 µM (active) | 3.09 µM (active) | 13.8 µM (active) | 7.23 µM (active) | inactive | inactive | inactive | – | -21.8 | – | – | – |
| FC(F)(F)C(F)(F)C(F)(F)C(F)(F)C(F)(F)C(F)(F)CCI | inactive | inactive | inactive | – | inactive | – | inactive | inactive | – | – | inactive | – | – | – | – |
| CCCCCOC(=O)c1ccc(O)cc1 | inactive | inactive | – | 71.8 µM (active) | 28.6 µM (active) | 36 µM (active) | 2.55 µM (active) | – | – | – | – | – | – | – | – |
| O=c1[nH]cnc2ccccc12 | inactive | inactive | 0.398 µM (active) | inactive | – | inactive | – | inactive | – | – | inactive | – | – | – | – |
| OCC1CC2CC1C1CCC(CO)C21 (stereo not given) | inactive | inactive | inactive | inactive | – | – | – | inactive | – | – | inactive | – | – | – | – |
| CC(=O)/C(C)=C/C1C(C)=CCCC1(C)C (stereo not given) | inactive | inactive | inactive | inactive | – | – | 79.6 µM (active) | inactive | – | – | inactive | – | – | – | – |
| Oc1ccc(Cc2ccccc2)cc1 | inactive | inactive | 56.6 µM (active) | – | 20.8 µM (active) | 65.7 µM (active) | – | inactive | – | – | inactive | – | – | – | – |
